What all share (settings): 10 µM; exposure time: 3 h pre-incubation + 3 h imaging
The subject of assay [1] is Danio rerio larvae (5 dpf). Briefly: combined upward orientation toward moving lines (periods 7-14) minus DMSO control (percentage points); higher = more orientation with moving lines than DMSO larvae. A digest of the protocol:
(§1)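 Behavioural measures are expressed in percentage points as the treated group mean minus the control group mean. Groups held 48 larvae and the control held 844. Wild-type zebrafish larvae at 5 dpf received compounds at 10 µM final for 3 h before imaging and throughout 3 h of imaging at 28.5 °C, with frames every 6 s tracked by Z-LaP Tracker. Detections with probability below 0.5 and larvae moving less than 1% of the time were excluded.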

Assay [2] concerns Danio rerio larvae (5 dpf). Briefly: combined optomotor response (time in upper well half, down vs up moving lines, periods 7-14) minus DMSO control (percentage points); higher = stronger optomotor response than DMSO larvae.
In assay [3] the test system is Danio rerio larvae (5 dpf). Briefly: startle (activity period 16 minus period 15, 20-s interval sound) minus DMSO control (percentage points); higher = stronger startle response than DMSO larvae. In a few lines: as §1
The test system of assay [4] is Danio rerio larvae (5 dpf). In words: excitability (activity period 17 minus period 16, 1-s interval sound) minus DMSO control (percentage points); higher = more acoustic excitability than DMSO larvae. In a few lines:
as §1

Assay [5] has as its system Danio rerio larvae (5 dpf). Briefly: 1-h baseline activity (% time moving, periods 1-6) minus DMSO control (percentage points); higher = more locomotor activity than DMSO larvae. A digest of the protocol:
as §1

For assay [6], the system named is Danio rerio larvae (5 dpf). In words: habituation (activity change first vs second 5 min of 1-s interval sound, period 17) minus DMSO control (percentage points); higher = larger habituation measure than DMSO larvae. In a few lines: as §1

Where a name gives a salt, the structure may show the parent alone.

On to `N#Cc1ccc(C(c2ccc(C#N)cc2)n2cncn2)cc1` [Letrozole], for which, in assay [1], the “combined upward orientation toward moving lines” value was -1.71. In addition, the combined optomotor response in assay [2] is -0.923.
Consider `CCCCNc1cc(C(=O)O)cc(S(N)(=O)=O)c1Oc1ccccc1` [Bumetanide], for which the “combined upward orientation toward moving lines” value in assay [1] was -3.42. Also, the combined optomotor response in assay [2] came out at 9.27.
In the case of `CCCc1nc2c(C)cc(-c3nc4ccccc4n3C)cc2n1Cc1ccc(-c2ccccc2C(=O)O)cc1` [Telmisartan], the startle in assay [3] came to 2.86. Besides, in assay [2], the combined optomotor response turned out to be 2.86.
For `Cc1ccc(O)c([C@H](CCN(C(C)C)C(C)C)c2ccccc2)c1` [Tolterodine L-tartrate], the startle in assay [3] is -5.5. Moreover, the excitability in assay [4] came to 4.8. In assay [1], the “combined upward orientation toward moving lines” value is 0.814. The combined optomotor response in assay [2] was -1.96.
Consider `Cn1cnc([N+](=O)[O-])c1Sc1ncnc2[nH]cnc12` [Azathioprine], for which, in assay [5], the 1-h baseline activity is 7.62. Moreover, in assay [3], the startle is -0.818. Moreover, the combined optomotor response in assay [2] worked out at 2.29.
For the molecule `Nc1nc2c(ncn2COCCO)c(=O)[nH]1` [Acyclovir], the 1-h baseline activity in assay [5] is -2.63. Besides, the excitability in assay [4] amounted to 3.35.
In the case of `CC(CCc1ccc(O)cc1)NCCc1ccc(O)c(O)c1` (centres undefined) [Dobutamine hydrochloride], the 1-h baseline activity in assay [5] is -2.47. The combined optomotor response in assay [2] amounted to 1.08.
For the molecule `CC(C)CN(C[C@@H](O)[C@H](Cc1ccccc1)NC(=O)O[C@H]1CO[C@H]2OCC[C@H]21)S(=O)(=O)c1ccc(N)cc1` [Darunavir], in assay [4], the excitability was -0.913.
`CCN(CC)CCNC(=O)c1c(C)[nH]c(/C=C2\C(=O)Nc3ccc(F)cc32)c1C` [Sunitinib malate]: in assay [5], the 1-h baseline activity is -14. Besides, in assay [2], the combined optomotor response amounted to 2.67.
For `CC[C@H](C)C(=O)O[C@H]1C[C@@H](C)C=C2C=C[C@H](C)[C@H](CC[C@@H]3C[C@@H](O)CC(=O)O3)[C@H]21` [Lovastatin], the habituation in assay [6] is -2.11. Further, the combined optomotor response in assay [2] worked out at 5.24.
In the case of `Cc1cccc(C)c1OCC(C)N` (centres undefined) [Mexiletine hydrochloride], the 1-h baseline activity in assay [5] amounted to 3.37. In addition, the combined optomotor response in assay [2] was found to be 2.6.
